Measurements published in PubChem BioAssay (EPA / NIEHS).
Values joined by “and” are separate entries in the source; they are usually repeats but may differ in a detail not shown here. Equal entries are not always repeated. Results filed as inconclusive are left out. Active and inactive are the calls of the source. The calls were made as follows, unless noted: active = hit-call score of the fitted dose curve at least 0.9, where 1 is the maximum; inactive = score below 0.9.

Legend:
[1] = read-out: Monocyte Chemoattractant Protein-1 (MCP1), CCL2 (gene 6347); test: BSK_LPS_MCP1: BioMAP Diversity Plus: LPS Assay for Monocyte Chemoattractant Protein-1 (MCP1) Biomarker Activity (AID 2283081); conditions: primary human HUVEC with PBMC; actives raise or lower the signal;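 as to AC50: secreted MCP-1 protein quantified by ELISA in culture supernatant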
How it was run: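 Human umbilical vein endothelial cells co-cultured with PBMC, LPS-stimulated; secreted MCP-1 measured by ELISA 24 h after compound addition. Bidirectional curve fitting against DMSO baseline; SRB total-protein staining in parallel cultures for cytotoxicity.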

[2] = BSK_LPS_PGE2: BioMAP Diversity Plus: LPS Assay for Prostaglandin E2 (PGE2) Biomarker Activity (AID 2283082); conditions: primary human HUVEC with PBMC; actives raise or lower the signal;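 as to AC50: secreted prostaglandin E2 measured by ELISA in LPS-stimulated co-culture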
How it was run: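 HUVEC plus PBMC co-culture stimulated with LPS; secreted PGE2 quantified by ELISA 24 h after chemical dosing. Activity fitted bidirectionally against DMSO as negative control and baseline; parallel SRB total-protein staining served as cytotoxicity check.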

[3] = read-out: Macrophage colony-stimulating factor (MCSF), CSF1 (gene 1435); test: BSK_LPS_MCSF: BioMAP Diversity Plus: LPS Assay for Macrophage colony-stimulating factor (MCSF) Biomarker Activity (AID 2283083); conditions: primary human HUVEC with PBMC; actives raise or lower the signal
How it was run: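 HUVEC–PBMC co-culture, M-CSF measured by ELISA 24 h after chemical dosing. Fitted in both directions relative to DMSO as negative control; overt cytotoxicity assessed by SRB total-protein staining in parallel cultures.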

[4] = read-out: Tissue Factor, F3 (gene 2152); test: BSK_LPS_TissueFactor: BioMAP Diversity Plus: LPS Assay for Tissue Factor Biomarker Activity (AID 2283084); conditions: primary human HUVEC with PBMC; actives raise or lower the signal
How it was run: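 Human umbilical vein endothelial cells co-cultured with PBMC were dosed with compound. Cell-surface CD142 was measured by ELISA 24 h later. Activity was fitted bidirectionally against DMSO, with SRB total-protein staining in parallel cultures for cytotoxicity.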

[5] = read-out: Tumor necrosis factor (Homo sapiens) (UniProt P01375); test: BSK_LPS_TNFa: BioMAP Diversity Plus: LPS Assay for Tumour Necrosis Factor alpha (TNFa) Biomarker Activity (AID 2283085); conditions: primary human HUVEC with PBMC; actives raise or lower the signal
How it was run: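 Human umbilical vein endothelial cells co-cultured with PBMC were exposed to test chemical and TNFa measured by ELISA 24 h after dosing. Bidirectional curve fitting was done relative to DMSO as negative control and baseline.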

[6] = read-out: Vascular cell adhesion molecule 1 (VCAM1), VCAM1 (gene 7412); test: BSK_LPS_VCAM1: BioMAP Diversity Plus: LPS Assay for Vascular cell adhesion molecule 1 (VCAM1) Biomarker Activity (AID 2283086); conditions: primary human HUVEC with PBMC; actives raise or lower the signal
How it was run: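 Human umbilical vein endothelial cells co-cultured with peripheral blood mononuclear cells under LPS stimulation were exposed to test chemical for 24 h. VCAM-1 levels were then measured by ELISA, with bidirectional curve fitting relative to DMSO as negative control and baseline.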

[7] = read-out: CD40, CD40 (gene 958); test: BSK_SAg_CD40: BioMAP Diversity Plus: SAg Assay for CD40 Biomarker Activity (AID 2283088); conditions: primary human HUVEC with PBMC; actives raise or lower the signal
How it was run: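 HUVEC plus PBMC co-culture, superantigen-activated, with CD40 read by ELISA 24 h after dosing. Curves fitted in both directions against DMSO. Overt cytotoxicity checked by parallel SRB total-protein staining.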

[8] = read-out: CD69, CD69 (gene 969); test: BSK_SAg_CD69: BioMAP Diversity Plus: SAg Assay for CD69 Biomarker Activity (AID 2283089); conditions: primary human HUVEC with PBMC; actives raise or lower the signal;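 as to AC50: cell surface CD69 protein quantified by ELISA with fluorescence detection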
How it was run: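 ELISA, fluorescence read-out: CD69 on human umbilical vein endothelial cell + PBMC co-culture, 24 h post-dosing. Gain or loss of signal fitted bidirectionally against DMSO baseline.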

[9] = read-out: Monocyte Chemoattractant Protein-1 (MCP1), CCL2 (gene 6347); test: BSK_SAg_MCP1: BioMAP Diversity Plus: SAg Assay for Monocyte Chemoattractant Protein-1 (MCP1) Biomarker Activity (AID 2283090); conditions: primary human HUVEC with PBMC; actives raise or lower the signal
How it was run: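 MCP-1 levels in the endothelial–PBMC SAg co-culture were quantified by ELISA at 24 h post-dosing; both increases and decreases versus DMSO scored. Cytotoxicity monitored by SRB total protein in parallel cultures.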

[10] = read-out: E-selectin (Homo sapiens) (UniProt P16581); test: BSK_SAg_Eselectin: BioMAP Diversity Plus: SAg Assay for Eselectin Biomarker Activity (AID 2283091); conditions: primary human HUVEC with PBMC; actives raise or lower the signal
How it was run: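 Human umbilical vein endothelial cells co-cultured with peripheral blood mononuclear cells, SAg system. E-selectin is measured by ELISA 24 h after dosing and fitted bidirectionally against DMSO. Cytotoxicity is checked by SRB staining of parallel cultures.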

[11] = read-out: Monokine induced gamma interferon (MIG), CXCL9 (gene 4283); test: BSK_SAg_MIG: BioMAP Diversity Plus: SAg Assay for Monokine induced gamma interferon (MIG) Biomarker Activity (AID 2283092); conditions: primary human HUVEC with PBMC; actives raise or lower the signal
How it was run: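 ELISA readout of MIG/CXCL9; primary human umbilical vein endothelial cells co-cultured with peripheral blood mononuclear cells; 24 h post-dose; gain/loss fit vs DMSO baseline.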

[12] = BSK_SAg_PBMCCytotoxicity: PBMC Cytotoxicity Assessment in the BioMAP Diversity Plus: SAg Assay (AID 2283093); conditions: primary human HUVEC with PBMC;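 also: PBMC viability measured as Alamar Blue reduction fluorescence at 546/580 nm; fitted both ways against DMSO so a hit may be loss or gain of signal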;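 as to AC50: PBMC superantigen activated with SEB plus TSST-1 one hour after compound addition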
How it was run: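 Compound added to 75,000 PBMC/well for 1 h; SEB and TSST-1 then added at 20 ng/mL final each; 90 h incubation; Alamar Blue 6 h; read 546/580 nm ex/em. Activity fitted bidirectionally relative to DMSO baseline.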

[13] = read-out: Interleukin-8 (IL8), CXCL8 (gene 3576); test: BSK_SAg_IL8: BioMAP Diversity Plus: SAg Assay for Interleukin-8 (IL8) Biomarker Activity (AID 2283094); conditions: primary human HUVEC with PBMC; actives raise or lower the signal
How it was run: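 Human umbilical vein endothelial cells co-cultured with peripheral blood mononuclear cells; IL-8 measured by ELISA 24 h after chemical dosing. Bidirectional concentration-response fitting used DMSO as negative control and activity baseline.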

[14] = BSK_SAg_Proliferation: Cell Proliferation Assessment in the BioMAP Diversity Plus: SAg Assay (AID 2283095); conditions: primary human HUVEC with PBMC;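 also: relative cell number as total protein by SRB absorbance in sub-confluent culture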
How it was run: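 Human umbilical vein endothelial cells co-cultured with peripheral blood mononuclear cells; total protein measured by sulforhodamine B staining (0.1% SRB after 10% TCA fixation), absorbance at 560 nm, at 96 h. Bidirectional fit against DMSO baseline.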

[15] = BSK_SAg_SRB: Viability Assessment in the BioMAP Diversity Plus: SAg Assay (AID 2283096); conditions: primary human HUVEC with PBMC;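 also: cells read one day after compound addition; hits may be either gain or loss of signal compared with DMSO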
How it was run: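 Total protein by sulforhodamine B staining, 24 h after dosing, in HUVEC–PBMC co-culture; DMSO-referenced bidirectional fitting.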

[16] = biological target: human CYP19A1, CYP19A1 (gene 1588) (UniProt P11511); test: NVS_ADME_hCYP19A1: NovaScreen (NVS) CYP450-related Enzyme Activity (ADME) Assay for human CYP19A1 (AID 2283098; active = hit-call score of the fitted dose curve at least 0.9, where 1 is the maximum)
Sequence of human CYP19A1, CYP19A1 (gene 1588) (P11511 whole entry, looked up): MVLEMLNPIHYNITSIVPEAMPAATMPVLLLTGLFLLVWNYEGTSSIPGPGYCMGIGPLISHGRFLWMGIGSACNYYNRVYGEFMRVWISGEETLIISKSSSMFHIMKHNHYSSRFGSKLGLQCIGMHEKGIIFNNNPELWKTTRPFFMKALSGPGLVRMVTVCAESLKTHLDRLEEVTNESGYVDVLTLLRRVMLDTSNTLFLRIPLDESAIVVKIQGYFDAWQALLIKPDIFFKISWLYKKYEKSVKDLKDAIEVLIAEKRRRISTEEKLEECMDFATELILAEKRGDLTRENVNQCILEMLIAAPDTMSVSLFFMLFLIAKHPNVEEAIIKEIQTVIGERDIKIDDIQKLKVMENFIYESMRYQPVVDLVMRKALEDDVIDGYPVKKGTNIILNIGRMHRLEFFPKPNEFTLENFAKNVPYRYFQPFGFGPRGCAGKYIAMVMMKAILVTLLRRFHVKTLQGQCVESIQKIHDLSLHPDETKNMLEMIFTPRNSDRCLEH
How it was run: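 Biochem, cell-free; recombinant enzyme + specific substrate; fluorescence intensity at 0.5 h post-dose; 10 uM duplicate primary, conc. series for actives; acetonitrile = negative control/baseline; positive and negative controls on every plate.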

Measured: AC50

Sequence of E-selectin (Homo sapiens) (P16581 whole entry, looked up): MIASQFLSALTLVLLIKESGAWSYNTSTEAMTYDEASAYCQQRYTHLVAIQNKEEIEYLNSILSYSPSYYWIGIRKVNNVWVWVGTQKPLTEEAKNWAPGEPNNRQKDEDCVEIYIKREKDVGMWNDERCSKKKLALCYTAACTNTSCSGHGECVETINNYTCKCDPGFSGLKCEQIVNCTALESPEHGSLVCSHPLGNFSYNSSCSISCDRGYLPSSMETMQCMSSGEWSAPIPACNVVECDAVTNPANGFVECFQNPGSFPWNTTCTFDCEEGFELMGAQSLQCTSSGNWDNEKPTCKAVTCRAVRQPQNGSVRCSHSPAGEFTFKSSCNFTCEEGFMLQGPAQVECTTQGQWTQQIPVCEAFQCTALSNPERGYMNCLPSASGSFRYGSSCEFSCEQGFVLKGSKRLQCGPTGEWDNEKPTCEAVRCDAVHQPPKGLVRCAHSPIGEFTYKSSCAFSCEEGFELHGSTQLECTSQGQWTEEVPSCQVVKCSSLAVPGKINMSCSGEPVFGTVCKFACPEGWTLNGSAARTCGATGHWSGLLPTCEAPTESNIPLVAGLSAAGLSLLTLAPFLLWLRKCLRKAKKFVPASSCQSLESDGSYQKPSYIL
Sequence of Tumor necrosis factor (Homo sapiens) (P01375 whole entry, looked up): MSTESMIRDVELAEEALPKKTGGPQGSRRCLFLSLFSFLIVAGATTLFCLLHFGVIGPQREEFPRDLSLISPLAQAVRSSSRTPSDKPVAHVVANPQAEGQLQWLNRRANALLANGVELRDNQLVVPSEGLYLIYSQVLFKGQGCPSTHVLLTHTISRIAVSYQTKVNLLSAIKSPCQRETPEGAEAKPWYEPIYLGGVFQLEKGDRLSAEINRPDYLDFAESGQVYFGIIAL

O=C(Cl)C(F)(F)C(F)(F)C(F)(F)C(F)(F)C(F)(F)C(F)(F)F
not listed: [16]
inactive: all other assays above

CC(C)CCCC(C)CCO (stereo not drawn)
active: [10] 20 µM | [12] 30.6 µM
not listed: [13] | [14] | [16]
inactive: all other assays above

OCC(F)(F)C(F)(F)C(F)(F)CO
not listed: [14] | [16]
inactive: all other assays above

OCCCCC(F)(F)C(F)(F)C(F)(F)C(F)(F)F
not listed: [16]
inactive: all other assays above

CCN=C1C=CC(=C(c2ccc(N(CC)CC)cc2)c2ccc(N(CC)CC)cc2)c2ccccc21
active: [1] 261 nM and 1.13 µM | [2] 3.95 µM and 2.66 µM | [3] 1.72 µM and 1.53 µM | [4] 1.6 µM and 1.55 µM | [5] 501 nM and 519 nM | [6] 1.42 µM and 1.55 µM | [7] 1.69 µM and 1.51 µM | [8] 1.34 µM and 765 nM | [9] 762 nM and 1.25 µM | [10] 1.45 µM and 1.11 µM | [11] 1.82 µM and 1.55 µM | [12] 2.52 µM and 2.57 µM | [13] 1.47 µM and 1.15 µM | [14] 419 nM and 401 nM | [15] 1.78 µM and 2.37 µM

CCOC(OCC)OCC
inactive: [16]
